# Experimental data published in the supplement of paper PMC10849652.
# Targets with a hit are over-represented here; the source holds about 7,900 in all. About 0.6% of all pairs of compound and target were hits. Unmarked numbers belong to inactive results.
# How the values were obtained:
# Test in all cases: log2 fold change, soluble protein after heating vs DMSO (PISA); higher = thermal stabilisation; K562 cells, 10 uM, 30 min; active = over 0.2 and 3.5 SD of the protein, either way, in both replicates (recomputed)
# bafetinib = compound: Cc1ccc(NC(=O)c2ccc(CN3CC[C@H](N(C)C)C3)c(C(F)(F)F)c2)cc1Nc1nccc(-c2cncnc2)n1 [bafetinib]
# Method in brief: (§1)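 K562 cells at 2×10^6 cells/mL were treated for 30 min with 10 μM compound, and aliquots were heated for 3 min over 48°C-58°C before pooling. Extraction used PBS with 0.5% NP-40 at 4°C, and soluble protein was the supernatant after 21,000xg for 90 min, measured by TMTpro 16plex LC-MS/MS with channel sums equalised. Thermal stability values, relative to control samples and from duplicates, are log2 fold changes.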
# [1] = compound: Cc1cccc(CC(=O)N2CCc3c2ccc(-c2cn(C)c4ncnc(N)c24)c3F)n1
# Method in brief: as §1
# nilotinib = compound: Cc1cn(-c2cc(NC(=O)c3ccc(C)c(Nc4nccc(-c5cccnc5)n4)c3)cc(C(F)(F)F)c2)cn1 [nilotinib]
# Method in brief: as §1
# [2] = compound: Cc1nc(Nc2n[nH]c3c2CN(C(=O)N[C@H](CN(C)C)c2ccccc2)C3(C)C)c2sccc2n1
# Method in brief: as §1
# dasatinib = compound: Cc1nc(Nc2ncc(C(=O)Nc3c(C)cccc3Cl)s2)cc(N2CCN(CCO)CC2)n1 [dasatinib]
# Method in brief: as §1
# [3] = compound: Cc1ncc(-c2ccnc(Nc3ccc(S(C)(=O)=O)cc3)n2)n1C(C)C
# Method in brief: as §1
# [4] = compound: Cn1cc(-c2ccc3c(c2)CCN3C(=O)Cc2cccc(C(F)(F)F)c2)c2c(N)ncnc21
# Method in brief: as §1
# [5] = compound: Cn1cc(-c2ccc3nnc(C(F)(F)c4ccc5ncccc5c4)n3n2)cn1
# Method in brief: as §1
# tipifarnib = compound: Cn1cncc1[C@@](N)(c1ccc(Cl)cc1)c1ccc2c(c1)c(-c1cccc(Cl)c1)cc(=O)n2C [tipifarnib]
# Method in brief: as §1
# mubritinib = compound: FC(F)(F)c1ccc(/C=C/c2nc(COc3ccc(CCCCn4ccnn4)cc3)co2)cc1 [mubritinib]
# Method in brief: as §1
# Chain of UniProt Q8NHP8 (Q8NHP8 whole entry, looked up): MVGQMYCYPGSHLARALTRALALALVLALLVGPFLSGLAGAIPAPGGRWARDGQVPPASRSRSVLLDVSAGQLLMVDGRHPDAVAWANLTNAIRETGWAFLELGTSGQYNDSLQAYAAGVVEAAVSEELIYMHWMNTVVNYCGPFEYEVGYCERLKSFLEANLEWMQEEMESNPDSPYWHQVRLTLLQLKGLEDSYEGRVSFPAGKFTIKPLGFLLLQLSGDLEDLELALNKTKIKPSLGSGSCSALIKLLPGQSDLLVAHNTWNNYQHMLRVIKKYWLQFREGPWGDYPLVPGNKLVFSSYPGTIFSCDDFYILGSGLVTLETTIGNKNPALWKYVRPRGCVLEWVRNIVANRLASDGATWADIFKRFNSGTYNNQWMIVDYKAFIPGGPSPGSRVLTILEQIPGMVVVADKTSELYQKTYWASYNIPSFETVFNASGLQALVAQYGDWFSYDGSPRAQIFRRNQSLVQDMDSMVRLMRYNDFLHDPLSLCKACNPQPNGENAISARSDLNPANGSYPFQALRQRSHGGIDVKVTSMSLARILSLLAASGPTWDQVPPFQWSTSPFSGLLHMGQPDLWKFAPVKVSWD
# Chain of UniProt O95602 (O95602 whole entry, looked up): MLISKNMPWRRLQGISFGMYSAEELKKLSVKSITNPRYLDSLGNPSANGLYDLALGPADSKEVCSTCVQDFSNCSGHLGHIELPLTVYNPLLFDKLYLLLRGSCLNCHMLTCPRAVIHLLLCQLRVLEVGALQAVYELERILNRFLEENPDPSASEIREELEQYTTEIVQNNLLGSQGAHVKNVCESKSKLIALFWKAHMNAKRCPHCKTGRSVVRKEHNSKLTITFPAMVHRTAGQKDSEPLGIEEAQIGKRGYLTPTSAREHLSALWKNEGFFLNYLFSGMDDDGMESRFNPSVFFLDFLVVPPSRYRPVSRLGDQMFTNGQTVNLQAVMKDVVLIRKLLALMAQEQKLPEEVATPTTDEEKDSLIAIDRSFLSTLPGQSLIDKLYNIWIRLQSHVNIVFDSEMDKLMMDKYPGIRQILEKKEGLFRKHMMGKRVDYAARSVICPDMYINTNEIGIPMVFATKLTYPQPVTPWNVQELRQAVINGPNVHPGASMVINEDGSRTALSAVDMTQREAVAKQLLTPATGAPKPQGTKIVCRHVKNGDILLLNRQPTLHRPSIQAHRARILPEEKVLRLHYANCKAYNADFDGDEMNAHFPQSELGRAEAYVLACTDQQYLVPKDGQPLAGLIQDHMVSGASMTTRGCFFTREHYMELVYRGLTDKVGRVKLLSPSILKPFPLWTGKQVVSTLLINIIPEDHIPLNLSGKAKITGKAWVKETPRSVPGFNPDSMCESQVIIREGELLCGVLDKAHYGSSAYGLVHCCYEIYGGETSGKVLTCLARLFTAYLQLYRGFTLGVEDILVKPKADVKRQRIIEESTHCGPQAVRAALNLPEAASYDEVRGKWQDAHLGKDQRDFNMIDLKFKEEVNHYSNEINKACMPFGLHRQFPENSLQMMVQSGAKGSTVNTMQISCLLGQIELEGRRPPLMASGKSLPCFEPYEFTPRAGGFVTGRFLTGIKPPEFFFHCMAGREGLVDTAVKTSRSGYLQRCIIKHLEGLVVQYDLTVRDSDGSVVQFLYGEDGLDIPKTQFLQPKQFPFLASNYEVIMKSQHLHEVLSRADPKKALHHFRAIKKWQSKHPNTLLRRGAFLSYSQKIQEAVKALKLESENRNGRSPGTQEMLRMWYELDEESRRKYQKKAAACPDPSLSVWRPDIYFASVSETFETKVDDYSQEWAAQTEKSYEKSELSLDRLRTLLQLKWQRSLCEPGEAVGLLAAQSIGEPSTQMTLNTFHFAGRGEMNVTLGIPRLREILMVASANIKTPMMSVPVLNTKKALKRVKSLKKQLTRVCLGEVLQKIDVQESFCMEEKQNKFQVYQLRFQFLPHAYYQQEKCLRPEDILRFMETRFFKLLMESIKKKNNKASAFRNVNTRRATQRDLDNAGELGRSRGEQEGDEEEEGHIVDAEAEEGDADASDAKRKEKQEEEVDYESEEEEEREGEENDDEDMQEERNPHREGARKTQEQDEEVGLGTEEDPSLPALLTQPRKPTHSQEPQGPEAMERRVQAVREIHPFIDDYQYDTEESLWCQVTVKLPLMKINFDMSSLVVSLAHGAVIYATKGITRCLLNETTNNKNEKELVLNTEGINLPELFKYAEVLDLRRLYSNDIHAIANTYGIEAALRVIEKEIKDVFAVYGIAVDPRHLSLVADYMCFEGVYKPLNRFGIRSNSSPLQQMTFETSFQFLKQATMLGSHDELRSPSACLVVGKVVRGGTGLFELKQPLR
# Chain of UniProt P42338 (P42338 whole entry, looked up): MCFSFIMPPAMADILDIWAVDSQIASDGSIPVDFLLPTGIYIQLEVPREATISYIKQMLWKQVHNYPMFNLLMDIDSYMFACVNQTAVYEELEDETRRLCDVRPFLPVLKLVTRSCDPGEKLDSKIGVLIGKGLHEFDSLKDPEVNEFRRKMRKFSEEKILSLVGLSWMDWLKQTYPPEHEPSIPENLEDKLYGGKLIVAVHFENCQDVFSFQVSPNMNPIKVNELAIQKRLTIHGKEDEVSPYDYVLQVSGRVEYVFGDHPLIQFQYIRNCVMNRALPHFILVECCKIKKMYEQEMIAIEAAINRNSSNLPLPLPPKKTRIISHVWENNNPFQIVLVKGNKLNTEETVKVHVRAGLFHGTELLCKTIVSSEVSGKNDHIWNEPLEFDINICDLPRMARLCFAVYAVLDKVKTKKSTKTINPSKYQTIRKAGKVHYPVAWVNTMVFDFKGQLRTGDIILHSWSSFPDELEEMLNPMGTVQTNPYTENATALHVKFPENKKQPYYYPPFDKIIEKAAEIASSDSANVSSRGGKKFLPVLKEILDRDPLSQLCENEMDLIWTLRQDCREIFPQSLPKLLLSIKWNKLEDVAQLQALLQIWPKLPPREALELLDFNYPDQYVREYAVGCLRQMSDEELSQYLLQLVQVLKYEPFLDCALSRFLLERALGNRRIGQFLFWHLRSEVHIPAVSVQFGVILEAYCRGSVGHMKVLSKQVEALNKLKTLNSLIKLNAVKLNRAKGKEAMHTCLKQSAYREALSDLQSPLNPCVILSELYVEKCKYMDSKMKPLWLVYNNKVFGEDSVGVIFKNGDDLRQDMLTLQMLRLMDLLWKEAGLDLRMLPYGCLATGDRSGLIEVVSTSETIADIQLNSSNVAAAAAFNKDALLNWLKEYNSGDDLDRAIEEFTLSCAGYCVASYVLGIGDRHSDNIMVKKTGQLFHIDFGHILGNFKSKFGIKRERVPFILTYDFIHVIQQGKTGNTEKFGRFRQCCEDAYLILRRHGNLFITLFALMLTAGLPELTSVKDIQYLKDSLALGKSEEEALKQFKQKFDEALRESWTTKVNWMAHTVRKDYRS
# Chain of UniProt O96011 (O96011 whole entry, looked up, change not shown): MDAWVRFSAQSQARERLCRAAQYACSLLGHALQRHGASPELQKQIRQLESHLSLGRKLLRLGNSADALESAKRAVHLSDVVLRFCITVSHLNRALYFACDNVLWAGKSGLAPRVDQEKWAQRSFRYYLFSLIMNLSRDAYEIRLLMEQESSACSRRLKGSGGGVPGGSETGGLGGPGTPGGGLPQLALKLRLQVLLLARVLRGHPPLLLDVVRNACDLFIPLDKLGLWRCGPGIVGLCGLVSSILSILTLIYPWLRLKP
# Chain of UniProt Q9NW08 (Q9NW08 whole entry, looked up): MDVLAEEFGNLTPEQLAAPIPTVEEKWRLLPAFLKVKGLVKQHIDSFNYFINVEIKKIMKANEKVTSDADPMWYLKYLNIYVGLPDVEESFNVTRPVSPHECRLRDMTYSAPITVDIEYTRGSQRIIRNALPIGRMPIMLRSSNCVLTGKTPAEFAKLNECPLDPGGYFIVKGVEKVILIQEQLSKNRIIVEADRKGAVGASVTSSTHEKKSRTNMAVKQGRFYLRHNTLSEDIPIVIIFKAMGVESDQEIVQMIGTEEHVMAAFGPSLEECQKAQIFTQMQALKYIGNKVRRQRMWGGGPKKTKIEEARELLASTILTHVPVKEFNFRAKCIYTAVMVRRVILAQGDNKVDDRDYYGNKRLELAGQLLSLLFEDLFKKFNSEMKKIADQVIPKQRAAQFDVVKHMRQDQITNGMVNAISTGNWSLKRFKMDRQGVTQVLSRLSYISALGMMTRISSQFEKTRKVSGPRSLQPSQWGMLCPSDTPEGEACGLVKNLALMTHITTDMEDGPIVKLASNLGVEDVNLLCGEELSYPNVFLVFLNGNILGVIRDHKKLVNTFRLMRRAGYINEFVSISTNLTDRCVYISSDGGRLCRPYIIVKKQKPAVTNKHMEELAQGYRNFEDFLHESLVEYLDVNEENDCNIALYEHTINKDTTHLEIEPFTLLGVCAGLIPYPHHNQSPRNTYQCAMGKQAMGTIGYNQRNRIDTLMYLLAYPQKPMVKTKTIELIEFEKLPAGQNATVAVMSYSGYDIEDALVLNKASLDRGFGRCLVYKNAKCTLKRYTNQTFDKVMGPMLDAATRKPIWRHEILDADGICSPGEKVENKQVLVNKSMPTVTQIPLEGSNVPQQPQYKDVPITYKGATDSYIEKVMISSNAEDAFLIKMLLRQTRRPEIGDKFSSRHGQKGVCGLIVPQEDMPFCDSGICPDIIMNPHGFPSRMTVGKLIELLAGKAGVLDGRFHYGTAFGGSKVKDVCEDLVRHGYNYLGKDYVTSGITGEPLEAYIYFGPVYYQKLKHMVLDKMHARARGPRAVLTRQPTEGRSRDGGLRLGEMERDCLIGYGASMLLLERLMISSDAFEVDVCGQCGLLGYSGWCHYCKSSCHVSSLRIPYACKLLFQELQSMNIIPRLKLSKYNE
# Chain of UniProt Q92871 (Q92871 whole entry, looked up): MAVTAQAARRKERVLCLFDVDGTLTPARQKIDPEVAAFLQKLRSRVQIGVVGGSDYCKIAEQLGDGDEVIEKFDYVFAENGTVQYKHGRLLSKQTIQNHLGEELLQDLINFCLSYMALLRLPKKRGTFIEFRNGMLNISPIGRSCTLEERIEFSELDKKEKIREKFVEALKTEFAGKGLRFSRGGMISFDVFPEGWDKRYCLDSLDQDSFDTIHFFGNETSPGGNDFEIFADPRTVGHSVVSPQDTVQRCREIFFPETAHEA
Target,log2 fold change (bafetinib),log2 fold change [1],log2 fold change (nilotinib),log2 fold change [2],log2 fold change (dasatinib),log2 fold change [3],log2 fold change [4],log2 fold change [5],log2 fold change (tipifarnib),log2 fold change (mubritinib)
PDLIM7 (UniProt Q9NR12),-0.01,0.107,0,-0.078,-0.036,-0.01,0.006,-0.048,-0.091,-0.042
PURA (UniProt Q00577),0.108,-0.089,0.06,0.105,0.335,0.017,-0.382,-0.12,0.207,-0.06
PNPLA8 (UniProt Q9NP80),-0.04,-0.13,0.036,-0.026,-0.055,0.038,0.036,-0.063,0.053,0.095
PLEKHM2 (UniProt Q8IWE5),-0.09,-0.024,-0.054,-0.002,-0.072,-0.077,0.001,-0.08,-0.028,0.096
PPID (UniProt Q08752),0.015,0.075,-0.113,-0.13,-0.206,0.062,0.023,0.076,-0.148,-0.005
POLR3K (UniProt Q9Y2Y1),-0.006,-0.039,0.035,-0.003,0.098,0.01,-0.02,-0.021,0.033,-0.088
PDSS2 (UniProt Q86YH6),0.077,0.048,0.029,0.163,0.06,-0.154,0.052,0.02,-0.095,–
POLR1A (UniProt O95602),-0.11,0.004,-0.051,0.046,0.046,-0.003,-0.16,-0.057,0.019,0.069
PIK3CB (UniProt P42338),-0.075,0.028,-0.084,-0.056,-0.209,0.034,-0.002,0.049,-0.105,0.037
PDE2A (UniProt O00408),0.021,-0.02,0.023,0.016,-0.103,-0.012,0.063,-0.03,-0.031,-0.051
POLR2M (UniProt P0CAP2),-0.029,-0.015,-0.011,0.034,0.055,0.138,-0.051,-0.024,0.035,-0.037
PMM1 (UniProt Q92871),-0.2,0.022,-0.606 (active),-0.152,-0.027,0.003,0.05,0.025,0.134,0.066
PTP4A1 (UniProt Q93096),-0.023,0.013,0.039,-0.049,0.108,-0.299 (active),0.181,0.093,-0.005,0.074
PPP1R12A (UniProt O14974),-0.041,-0.02,-0.027,-0.302,-0.108,-0.118,-0.002,0.02,-0.023,0.07
POLR3B (UniProt Q9NW08),0.104,0.045,-0.111,-0.285,-0.238,-0.028,-0.059,0.089,-0.108,-0.086
PLBD2 (UniProt Q8NHP8),-0.173,-0.056,-0.011,0.024,-0.013,-0.052,0.017,0.044,0.093,0.056
PRKAR1A (UniProt P10644),0.232,-0.006,0.12,0.195,-0.046,0.152,0,0.281,0.231,-0.169
PEX11B (UniProt O96011),-0.022,0.081,0.04,0.041,-0.071,-0.043,0.049,0.01,-0.063,0.058
PTP4A3 (UniProt O75365),0.162,–,–,–,–,–,–,–,–,–
PSMD2 (UniProt Q13200),0.079,0,-0.031,0.061,0.031,-0.005,-0.12,-0.006,0.07,-0.038
PSPC1 (UniProt Q8WXF1),0.015,0.088,-0.004,-0.179,-0.02,-0.112,-0.003,0,-0.004,-0.033
PEX13 (UniProt Q92968),-0.159,0.106,-0.046,0,0.014,0.035,-0.071,-0.075,-0.027,0.042
PISD (UniProt Q9UG56),-0.042,-0.007,-0.053,-0.003,-0.029,0.105,-0.068,-0.02,-0.005,0.103
PSMD3 (UniProt O43242),0.129,0.032,0.008,0.089,0.004,-0.012,-0.064,-0.018,0.025,-0.019
PTPN23 (UniProt Q9H3S7),0.028,0.053,-0.07,-0.096,-0.199,0.059,-0.016,0.02,-0.069,0.034
PCGF2 (UniProt P35227),0.015,-0.035,-0.097,-0.235,-0.127,0.028,0.004,0.081,0.001,-0.001
PXK (UniProt Q7Z7A4),-0.01,0.086,-0.026,0.025,0.226,0.012,0.029,-0.106,-0.001,0.098
PIP4K2C (UniProt Q8TBX8),0.663,-0.112,0.354,0.053,-0.042,1.25 (active),0.144,0.568,-0.07,-0.084
